Screens deposited in PubChem BioAssay by Sanford-Burnham Center for Chemical Genomics.
Rows were chosen to be rich in hits. Some 3.9% of all compounds tested hit in one or more screens of this group.
TROY NFkB inh – blocks TROY-dependent signaling in reporter cells; Q293 LMP1-TROYcd NF-kB luciferase reporter, 4 h; inhibition, % at 10 µM; 360,000 compounds, 0.98% hits; AID 1347056;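 active = compounds whose plate-normalised and pattern-corrected inhibition of the luciferase reporter signal at the single screening dose is 50% or more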
Peg3 prom inh-1 – Peg3 promoter activity inhibition. inhibition, % at 20 µM. 360,000 compounds, 1.7% hits. AID 588405. HeLa PEG-Prom luciferase reporter, luminescence, overnight;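 active = inhibition of at least 50% at 20 µM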
KKLEB tox – reduces viability of KKLEB cystic fibrosis airway cells | 360,000 compounds, 0.36% hits | activity change (cytotoxicity), % at 5 µM | KKLEB CF airway cells viability, ATPlite luminescence, overnight; stronger effect = lower value; cells stimulated with P. aeruginosa culture filtrate;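 active = corrected activity change at or below -50% at 5 µM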
HIF-2a inh – inhibitors of HIF-2a | 360,000 compounds, 0.72% hits | inhibition, % at 18.8 µM | 786-0 RCC cells HIF-2a reporter, luciferase luminescence, overnight;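 active = inhibition of the luminescence signal of 40% or more relative to plate controls, in a single-dose primary screen at 18.75 µM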
TWEAK-Fn14 inh – blocks TWEAK-Fn14 interaction in a reporter cell assay; TWEAK-stimulated Fn14 reporter cells, luciferase luminescence, 8 h; 360,000 compounds, 2% hits; AID 1159606; inhibition, % at 10 µM; in the data active = inhibition above about 50%
CF NFkB block – blocks PAF-induced NF-kB reporter in cystic fibrosis cells | KKLEB NF-kB-GFP reporter, GFP fluorescence overnight | inhibition, % at 5 µM | 360,000 compounds, 0.86% hits | AID 588850;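 active = at least 50% inhibition at 5 µM, scaled per plate between neutral and stimulator controls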;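 note: PAF is a Pseudomonas aeruginosa culture filtrate used as stimulus; plate controls were PAF-stimulated DMSO wells for no effect and unstimulated DMSO wells for full effect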
Peg3 prom inh-2 – Peg3 promoter inhibition confirmation; shares compounds with Peg3 prom inh-1; 1,300 compounds, 84% hits; AID 602417; inhibition, % at 20 µM; HeLa PEG-Prom luciferase reporter, luminescence, overnight;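 active = at 20 µM dose, 40% or more inhibition averaged across four replicates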
Active calls of the source: *; / = not tested or not shown.

SMILES	TROY NFkB inh	Peg3 prom inh-1	KKLEB tox	HIF-2a inh	TWEAK-Fn14 inh	CF NFkB block	Peg3 prom inh-2
Cc1ccc(NS(=O)(=O)c2ccc(C)c(NC(=O)COc3ccccc3)c2)c(C)c1	-4	17	0	21	9	8	/
CCCCC(=O)NC(c1ccc(OC)cc1)c1ccc2cccnc2c1O (stereo unspecified)	0	52*	5	19	0	-44	69*
Cc1ccc(C2(CCNCc3ccc(N(C)C)cc3)CCOC(C(C)C)C2)cc1 (stereo unspecified)	7	56*	22	6	6	-16	63*
O=C(NNc1ncc(C(F)(F)F)cc1Cl)c1ccc(Cl)c(Cl)c1	1	2	4	16	4	-8	/
Cc1cccc(NC(=O)Nc2cccc(C#N)c2)n1	-66	-82	6	-307	1	16	/
O=C(Nc1nc2ccccc2[nH]1)c1ccccc1F	84*	93*	-30	75*	102*	8	81*
OCCN1CCN(C2CCC(c3ccc(F)cc3)c3ccc(F)cc32)CC1 (stereo unspecified)	-14	56*	-35	-18	-13	45	73*
COc1ccc(C(=O)c2ccc(N(C)C)cc2)c(OC)c1	-8	-6	-13	-64	5	17	/
COc1ccccc1N1CCN(C(=O)CCn2c(=O)[nH]c3ccccc3c2=O)CC1	10	3	-1	10	3	-6	/
CCCc1ccc(-c2cc(C(=O)NN3CCOCC3)c3ccccc3n2)cc1	-52	-153	-30	-152	-9	-50	/
COc1ccc(C(=O)Nc2cccc(C(=O)N/N=C/c3ccc(OC)cc3OC)c2)cc1	-26	74*	7	58*	22	-10	77*
CC(=O)Nc1cccc(-c2ccnc3c2CC(C)(C(=O)Nc2cccc(C(F)(F)F)c2)O3)c1 (stereo unspecified)	27	52*	-16	21	21	24	62*
CC(C)n1nc(C(=O)Oc2cc(Cl)ccc2Cl)c2ccccc2c1=O	-6	54*	-13	3	0	9	65*
CC(C)n1c(O)c(N=Nc2ccc(Cl)nn2)c2ccccc21	14	7	7	-11	-14	-42	/
CN(C)C(=O)c1cccc(-c2cnc3c(NC=O)cc(-c4cccc(C(F)(F)F)c4)cn23)c1	34	57*	-15	8	63*	-1	61*
Cc1cccc2sc(NC(=O)C3CCCO3)nc12 (stereo unspecified)	-56	-201	-1	-277	-7	2	/
CC(=O)C1(O)CCC2C3CC(C)C4=CC(=O)CCC4(C)C3CCC21C (stereo unspecified)	12	-1	16	11	-18	48	/
Cc1ccc(-n2[nH]c(=O)c(-c3ccccn3)c2C)cc1	81*	73*	-7	73*	101*	-7	59*
CCc1nc2ccc(C(=O)Nc3cccc(OCC(=O)N(C)C)c3)cn2c1N(C)Cc1ccc(OC)cc1	5	72*	-13	-3	4	18	42*
Cc1cc(C)c2sc(N(CCCN(C)C)C(=O)c3ccc(S(=O)(=O)N(C)Cc4ccccc4)cc3)nc2c1	-11	97*	-11	15	-31	8	98*
O=C(NCCCN1CCOCC1)c1ccc(/C=C2\Oc3ccccc3N(Cc3ccccc3F)C2=O)cc1	49	11	0	2	-2	20	/
CCCCNc1cc(NC(C)=O)cc2cc(OC)c(OC)cc12	14	9	5	7	9	-2	/
O=S(=O)(c1ccc(Cl)cc1)N1CCN(Cc2ccc(O)c3ncccc23)CC1	20	52*	-2	8	-2	6	56*
